This excerpt belongs to a sample that is enriched for hits.
DT40 TDP1 CPT – growth inhibition of DT40 Tdp1-/-;hTDP1 cells with camptothecin (screen for TDP1 inhibitors) | AID 686979 | Potency, µM (top dose mostly 46.2 µM), inactives show top-dose activity change, negative = growth inhibition, actives largely listed as inhibitors | hit rate 12% among 420,000 | chicken DT40 Tdp1-/-;hTDP1 cells + 20 nM CPT, ATP luminescence, 48 h; also: potency is read from the fitted curve at half-maximal effect; nearly all actives have a fitted effect of over 55% in size
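Chicken DT40 Tdp1-/- cells complemented with human TDP1, 400 cells/well, exposed to compounds plus 20 nM camptothecin for at least 48 h at 37 C; viability read as ATP content by CellTiter-Glo luminescence.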
DT40 TDP1 no CPT – qHTS for Inhibitors of human tyrosyl-DNA phosphodiesterase 1 (TDP1): qHTS in cells in absence of CPT | DT40 Tdp1-/- hTDP1 cells, no CPT, ATP luminescence, 48 h | Potency, µM (series often up to 46.2 µM), inactives show at the top dose activity change, negative = growth inhibition, actives largely listed as inhibitors | hit rate 15% among 420,000; also: potency is read from the fitted curve at half-maximal effect; nearly all actives have a fitted effect of over 55% in size
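A cellular qHTS used chicken DT40 cells lacking endogenous Tdp1 but carrying stably transfected human TDP1. Compounds were applied without camptothecin, and cell growth kinetics were judged by ATP-dependent luminescence after ≥48 hr.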
12-LOX inh – inhibitors of human 12S-lipoxygenase ALOX12. hit rate 1.1% among 580,000. purified 12hLO, xylenol orange hydroperoxide absorbance. Potency, µM (series often up to 108 µM), inactives show top-dose activity change, negative = inhibition, most hits filed as inhibitors; also: potency is read from the fitted curve at half-maximal effect
Target sequence (P18054 whole entry, looked up): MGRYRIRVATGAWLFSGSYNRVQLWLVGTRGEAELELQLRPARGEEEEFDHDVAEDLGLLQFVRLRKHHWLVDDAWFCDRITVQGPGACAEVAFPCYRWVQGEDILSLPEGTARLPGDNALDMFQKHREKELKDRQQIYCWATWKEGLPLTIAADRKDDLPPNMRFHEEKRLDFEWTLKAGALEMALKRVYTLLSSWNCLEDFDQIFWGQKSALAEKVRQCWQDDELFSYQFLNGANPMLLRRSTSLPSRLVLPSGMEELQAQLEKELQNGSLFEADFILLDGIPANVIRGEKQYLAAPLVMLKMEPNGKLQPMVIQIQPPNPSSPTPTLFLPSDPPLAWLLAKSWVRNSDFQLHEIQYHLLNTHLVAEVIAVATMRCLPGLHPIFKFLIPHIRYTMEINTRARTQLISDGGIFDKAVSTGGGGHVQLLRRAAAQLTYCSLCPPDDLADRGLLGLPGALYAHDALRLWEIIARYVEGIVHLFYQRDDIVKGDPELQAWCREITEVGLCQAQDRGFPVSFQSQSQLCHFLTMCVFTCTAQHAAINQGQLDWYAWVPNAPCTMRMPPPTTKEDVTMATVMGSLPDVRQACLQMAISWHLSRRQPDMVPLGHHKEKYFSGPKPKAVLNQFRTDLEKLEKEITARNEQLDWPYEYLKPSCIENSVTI
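Purified human 12hLO (150 nM final) in 25 mM Hepes, 0.01% Triton X-100, pH 7.0 was preincubated 15 min at room temperature with compound. Then 40 uM arachidonic acid was added, 30 min. Hydroperoxide was read by Fe-XO absorbance ratio 573/405 nm.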
HT1080NT lethal – kills 2HG-producing HT-1080-NT fibrosarcoma cells; Potency, µM (top dose mostly 46.1 µM), for the others: at the highest dose activity, negative = less viability, usual class: cytotoxic; HT-1080-NT fibrosarcoma viability, CellTiter-Glo ATP luminescence, 48 h; AID 686970; hit rate 1.6% among 360,000;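 also: NT is the 2HG producing partner of a matched IDH1 knockdown line; potency is read from the fitted curve at half-maximal effect; 0% = DMSO-treated cells and -100% = media-only wells without cells; nearly all actives have a fitted effect of over 55% in size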
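Fibrosarcoma NT cells, 750 per well in 5% FBS RPMI, were exposed to compound for 48 hours. Viability: CellTiter-Glo luminescence.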
HT1080 IDH1KD tx – toxicity to HT-1080 IDH1 knockdown cells (counter line); HT-1080 IDH1 knockdown viability, ATP luminescence, 48 h; hit rate 2% among 360,000; Potency, µM (series often up to 46.1 µM), for inactives: at the highest dose activity, negative = toxicity, actives largely listed as cytotoxic; AID 686971;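 also: potency is read from the fitted curve at half-maximal effect; 0% = DMSO wells and -100% = cell-free medium wells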
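Luminescent ATP read-out (CellTiter-Glo, 10 min at room temperature) after 48 h compound exposure at 37 °C gave viability of IDH1-knockdown HT-1080 cells. Activity was normalised to DMSO and cell-free wells, then fitted as concentration-response curves.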
IL-1B inflam inh – inhibitors of inflammasome signaling (IL-1 beta secretion); THP-1 LPS/ATP IL-1B secretion, AlphaLISA, 16 h; hits give low values; activity change, % at 57.5 µM; hit rate 4.7% among 360,000; AID 743279; in the data active = activity change below about -50%; inconclusive = mostly about -30% to -49%
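Secreted IL-1B measured by AlphaLISA bead assay after 16 h compound exposure of THP-1 cells; compounds (final up to 57.5 uM) added 1 h before LPS (250 ng/mL) and ATP (1.25 mM) stimulation; lower signal means less secretion.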
* hit, by the source's call; [ ] = another dose, or the depositor's remark. Unless noted, calls follow the shape of the dose curve; as a rule, active = well fitted curve in the direction sought with a large enough effect; inconclusive = small, poorly fitted or top-dose-only effect, or another doubt; inactive = no such curve, though single readings can be large; an effect the other way counts as inactive or inconclusive. Unless noted, % is scaled to controls: 0 for no effect and ±100 for the full control effect.

Screening CN1CCN(c2nc3c(c(=O)[nH]2)CCN(Cc2ccc(Br)cc2)CC3)CC1 returned 12-LOX inh 26.6%.
`Cc1ccc(Cn2c(CN3CCC(C(=O)NCCc4ccccc4)CC3)cc3ccccc32)cc1` gave DT40 TDP1 CPT 23.1µM*, DT40 TDP1 no CPT 16.4µM* and 12-LOX inh -13.9%.
`CCCS(=O)(=O)NC(=O)C1(C)CCN(C(=O)c2cc(C(C)(C)C)nn2C)C1` (centres undefined) gave DT40 TDP1 CPT 2.7%, DT40 TDP1 no CPT -6.9%, 12-LOX inh -49.5%, HT1080NT lethal 24.8%, HT1080 IDH1KD tx 19.1% and IL-1B inflam inh -53.4*.
Screening COc1ccccc1CCNC(=O)C1CCN(c2nnc(C)c3c(C)n(-c4ccc(C)cc4)nc23)CC1 returned DT40 TDP1 CPT 4.61µM*, DT40 TDP1 no CPT 2.91µM*, 12-LOX inh -6.1%, HT1080NT lethal -4.2%, HT1080 IDH1KD tx 1.5% and IL-1B inflam inh -9.8.
Screening O=C(COc1ccc(F)cc1)Nc1cc(S(=O)(=O)N2CCCCC2)ccc1N1CCCCC1 returned DT40 TDP1 CPT 13µM*, DT40 TDP1 no CPT 18.4µM*, 12-LOX inh 6.31µM*, HT1080NT lethal -2.9%, HT1080 IDH1KD tx -5.4% and IL-1B inflam inh -6.2.
`COc1ccc(OC)c(CNC(=O)c2cc(Br)ccc2O)c1` gave 12-LOX inh -39.2%.
`CCN(c1ccccc1)S(=O)(=O)c1ccc(OC)c(NC(=O)Cc2ccc(F)cc2)c1` gave DT40 TDP1 CPT inconclusive, DT40 TDP1 no CPT 18.4µM*, 12-LOX inh -10.3%, HT1080NT lethal -2.6%, HT1080 IDH1KD tx -10.7% and IL-1B inflam inh inconclusive.
For CN(C)C[C@@H]1CN(C2CCOCC2)C[C@H]1NC(=O)c1cnco1 the results were 12-LOX inh 126.2%.
`CN(C)C(CNC(=O)c1cc(S(=O)(=O)N2CCOCC2)ccc1Cl)c1cccs1` (centres undefined) gave DT40 TDP1 CPT inconclusive, DT40 TDP1 no CPT 20.6µM*, 12-LOX inh 30.9%, HT1080NT lethal 5.0%, HT1080 IDH1KD tx 2.0% and IL-1B inflam inh 29.4.
Screening COc1ccc(OC(C)C(=O)Nc2ccc(Br)cc2C)cc1 (centres undefined) returned 12-LOX inh 0.3%.
Screening COc1cc(/C=N/NC(=S)NC(C)C)ccc1OCC(=O)Nc1c(C)cc(C)cc1C returned DT40 TDP1 CPT 7.31µM*, DT40 TDP1 no CPT 7.31µM*, 12-LOX inh -26.7%, HT1080NT lethal -21.0%, HT1080 IDH1KD tx -20.9% and IL-1B inflam inh 28.2.
Screening CC(=O)c1cn(CC(=O)Nc2ccccc2F)c2ccccc12 returned DT40 TDP1 CPT 18.4µM*, DT40 TDP1 no CPT 11.6µM*, 12-LOX inh 12.1%, HT1080NT lethal -2.0%, HT1080 IDH1KD tx -6.0% and IL-1B inflam inh 20.9.
Screening CCc1cc(C(=O)O)c2c(c1)C(C)CC(C)(C)N2 (centres undefined) returned 12-LOX inh -36.2%.
Cc1cccc(NC(=S)NCCc2ccccc2)c1C was read as DT40 TDP1 CPT 25.9µM*, DT40 TDP1 no CPT inconclusive, 12-LOX inh inconclusive, HT1080NT lethal -6.3%, HT1080 IDH1KD tx -9.2% and IL-1B inflam inh -21.0.
For CCCCCCCCCC(C)=O the results were 12-LOX inh -10.9%[176 µM].
For Cc1c(C(=O)Nc2ccc(Cc3ccncc3)cc2)cccc1[N+](=O)[O-] the results were DT40 TDP1 CPT inconclusive, DT40 TDP1 no CPT inconclusive, 12-LOX inh 18.9%, HT1080NT lethal inconclusive, HT1080 IDH1KD tx inconclusive and IL-1B inflam inh -50.1*.
Screening Cc1cccc(-c2c(NC(=O)c3ccco3)oc3c(C)cccc3c2=O)c1 returned DT40 TDP1 CPT inconclusive, DT40 TDP1 no CPT 25.9µM*, 12-LOX inh -19.1%, HT1080NT lethal 11.8%, HT1080 IDH1KD tx 23.4% and IL-1B inflam inh -8.9.
Screening Cc1cc(C)c2oc(C(=O)Nc3ccc(S(=O)(=O)N4CCCC(C)C4)cc3)cc(=O)c2c1 (centres undefined) returned DT40 TDP1 CPT 14.6µM*, DT40 TDP1 no CPT inconclusive, 12-LOX inh 1.8%, HT1080NT lethal 13.4%, HT1080 IDH1KD tx 4.2% and IL-1B inflam inh 11.1.
For Cc1ccc(C(=O)/C=C/c2cn(CC(O)CN3CCc4ccccc43)c3ccccc23)cc1 (centres undefined) the results were DT40 TDP1 CPT inconclusive, DT40 TDP1 no CPT inconclusive and 12-LOX inh -24.8%.
For CC(C)CCNC(=O)c1cc2n(n1)CC(c1ccc3c(c1)OCO3)OC2 (centres undefined) the results were 12-LOX inh -7.7%.
`CCc1ccc(N2CC(c3noc(-c4cccc(OC)c4OC)n3)CC2=O)cc1` (centres undefined) gave 12-LOX inh 11.8%.
Screening O=C(NCC1Cc2cc(F)cc(-c3cnccn3)c2O1)c1cccc(Cl)c1 (centres undefined) returned DT40 TDP1 CPT inconclusive, DT40 TDP1 no CPT 18.4µM* and 12-LOX inh 10.5%.
For CNC(=S)N(CCc1c(C)[nH]c2ccccc12)Cc1cc(OC)c(OC)c(OC)c1 the results were DT40 TDP1 CPT inconclusive, DT40 TDP1 no CPT 20.6µM*, 12-LOX inh -0.5%, HT1080NT lethal -7.0%, HT1080 IDH1KD tx -1.3% and IL-1B inflam inh -13.5.
For COc1ccc(/C=N/NC(=O)c2c(C)nc3ccc(Cl)cn23)cc1OC the results were DT40 TDP1 CPT 11.6µM*, DT40 TDP1 no CPT 8.2µM*, 12-LOX inh 15.3%, HT1080NT lethal inconclusive, HT1080 IDH1KD tx -5.9% and IL-1B inflam inh 48.5.
For CN(C)C1=C(C(=O)Nc2ccc(F)cc2)S(=O)(=O)c2ccccc21 the results were 12-LOX inh 2.4%.

Screening results as filed in PubChem.
